HP1b chromo inh = blocks HP1-beta chromodomain binding to methylated histone tails; P83916; AlphaScreen HP1-beta / biotin-H3K9me3 peptide binding; Potency, µM (titrated, usually from 114 µM), actives largely listed as inhibitors; actives 0.56% (n = 390,000); also: nearly all actives have a fitted effect of over 70% in size
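HP1-beta protein (50 nM final) preincubated 30 min at room temperature with biotinylated H3(1-18)K9me3 peptide (50 nM) in PBS pH 7.4, 0.01% Tween-20, then compound added for 30 min. AlphaScreen streptavidin donor/nickel chelate acceptor beads (10 ug/mL final), 30 min dark, luminescence read.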
BAZ2B inh = inhibitors of human BAZ2B bromodomain. Q9UIF8. AlphaScreen BAZ2B-H3K14Ac peptide displacement. Potency, µM (top dose mostly 114 µM), usual class: inhibitors. actives 4.4% (n = 360,000). AID 504333; also: nearly all actives have a fitted effect of over 60% in size
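BAZ2B (50 nM) with biotin-H3(5-23)K14Ac peptide (50 nM) in PBS pH 7.4, 0.01% Tween-20, preformed 30 min, then compound 30 min at room temperature; top concentration 110uM. AlphaScreen streptavidin donor/nickel chelate acceptor beads (10 ug/mL final), 20 min dark, signal read.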
GLS inh = blocks human kidney-isoform glutaminase activity; O94925; GLS enzymatic activity, qHTS titration; Potency, µM (doses to about 45.5 µM), usual class: inhibitors; actives 0.21% (n = 410,000); AID 624170
Target sequence (O94925 whole entry, looked up, canonical isoform): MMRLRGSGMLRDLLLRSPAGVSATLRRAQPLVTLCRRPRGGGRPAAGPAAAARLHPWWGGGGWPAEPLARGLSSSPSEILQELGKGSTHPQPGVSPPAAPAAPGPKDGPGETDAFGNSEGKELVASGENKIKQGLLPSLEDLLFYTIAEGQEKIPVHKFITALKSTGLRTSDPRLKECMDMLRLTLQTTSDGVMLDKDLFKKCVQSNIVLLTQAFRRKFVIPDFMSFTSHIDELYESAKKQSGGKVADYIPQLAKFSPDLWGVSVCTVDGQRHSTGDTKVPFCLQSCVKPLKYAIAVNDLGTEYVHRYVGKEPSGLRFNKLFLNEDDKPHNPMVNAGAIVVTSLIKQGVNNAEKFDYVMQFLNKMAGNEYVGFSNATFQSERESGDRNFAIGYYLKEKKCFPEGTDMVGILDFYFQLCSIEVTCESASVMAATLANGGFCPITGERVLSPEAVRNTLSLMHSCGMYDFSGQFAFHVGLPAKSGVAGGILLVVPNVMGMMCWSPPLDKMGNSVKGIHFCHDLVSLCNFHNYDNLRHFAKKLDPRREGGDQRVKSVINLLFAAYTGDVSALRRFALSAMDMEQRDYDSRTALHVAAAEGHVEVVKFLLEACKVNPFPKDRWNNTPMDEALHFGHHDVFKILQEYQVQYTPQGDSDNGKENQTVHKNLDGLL
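Human kidney-isoform GLS in 45 mM KH2PO4 pH 8.2, 0.02% Tween-20, with compound, started with 1mM L-Glutamine (added stock). Glutamate oxidase/HRP/Amplex red coupled fluorescence read at start and after 30 min at RT.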
G9a inh = inhibitors of human histone lysine methyltransferase G9a | Q96KQ7 | G9a H3K9 monomethylation, AlphaScreen, 2 h | Potency, µM (doses to about 102 µM), usual class: inhibitors | actives 8.8% (n = 350,000) | AID 504332; also: nearly all actives have a fitted effect of over 75% in size
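G9a (20 nM) was preincubated 15 min with compound, then reacted 2 h at room temperature with 500 nM biotin-H3K9 peptide and 20 µM SAM. Monomethyl-H3K9 detected by AlphaScreen using anti-H3K9me1 antibody.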
JMJD2A Tudor = blocks the human JMJD2A Tudor domain. O75164. AlphaScreen JMJD2A-Tudor / H3K4me3 peptide binding. Potency, µM (top dose mostly 114 µM), hits mostly inhibitors. actives 4.4% (n = 390,000). AID 504339; also: nearly all actives have a fitted effect of over 50% in size
Of the large screens only hits and unclear results are named; the others gave an inactive call. Most compounds without a hit are left out; they make up all but 10% or so of the library. Calls follow the shape of the dose curve; as a rule, active = well fitted curve in the direction sought with a large enough effect; inconclusive = small, poorly fitted or top-dose-only effect, or another doubt; inactive = no such curve, though single readings can be large; an effect the other way counts as inactive or inconclusive.

COc1ccc(C(=O)Nc2ccccc2C(=O)NC(Cc2c[nH]c3ccccc23)C(=O)O)cc1 (stereo not given)	BAZ2B inh 79µM, G9a inh inconclusive
CCOCCCNC(=S)N1CCN(Cc2ccco2)CC1	HP1b chromo inh 39.8µM, BAZ2B inh 35.5µM, G9a inh 10µM
CCOc1ccc(S(=O)(=O)Nc2ncn[nH]2)cc1	none
CC1=NN(c2ccccc2)C(=O)C1C(=O)c1ccc(Cl)cc1 (stereo not given)	G9a inh 40µM
CCOC(=O)C1=C(C)N=c2s/c(=C/c3ccc(OCC(=O)O)c(OC)c3)c(=O)n2C1c1ccc(Cl)cc1 (stereo not given)	HP1b chromo inh 31.6µM, GLS inh inconclusive, JMJD2A Tudor 20µM (no result: BAZ2B inh, G9a inh)
COc1cc(/C=N/N=C(/C(=O)c2ccccc2)c2ccccc2)cc(OC)c1O	HP1b chromo inh inconclusive, BAZ2B inh inconclusive, G9a inh inconclusive, JMJD2A Tudor 45µM
COc1cc2oc(=O)cc(C)c2c(OC)c1OC	none
CC(C)CCNC(=O)NC(=O)CSc1nnc2ccccn12	none
CCOc1ccccc1-c1nc(CN2CCN(C(=O)c3ccco3)CC2)c(C)o1	none
Cc1cc(O)c(/C=N/c2ccccn2)c(=O)o1	BAZ2B inh inconclusive, G9a inh 14.1µM, JMJD2A Tudor 79.4µM
c1ccc(Sc2ncccn2)nc1	G9a inh 32µM
COc1ccc(CC(=O)Nc2nnc3n2CCS3)cc1	BAZ2B inh inconclusive, G9a inh inconclusive, JMJD2A Tudor 56µM
COc1ccc(N2CCN(C(=O)c3sc4nc(-c5ccc(F)cc5)cn4c3C)CC2)cc1	G9a inh inconclusive
COc1ccc(OC)c(CN2CCN(CC(=O)Nc3ccccc3C(=O)NC3CC3)CC2)c1	none
Clc1cncc(Cl)c1NNc1c2ccccc2nc2ccccc12	BAZ2B inh inconclusive, G9a inh 1.3µM, JMJD2A Tudor inconclusive
CC(C)C[C@@H](CN)NC(=O)c1nc[nH]c1C(=O)N[C@@H](C)C(=O)CNC[C@H](C)NC(=O)c1nc[nH]c1C(=O)N[C@@H](CC(=O)O)C(=O)O	JMJD2A Tudor 56µM (no result: BAZ2B inh, G9a inh)
CC1(C)CC(=O)C2=C(C1)Nc1cc3c(cc1C2c1ccc2c(c1)OCO2)OCO3 (stereo not given)	BAZ2B inh inconclusive, G9a inh 39.8µM, JMJD2A Tudor inconclusive
CCN(CC)c1ccc(/C=N/N2C(=O)c3ccccc3C2=O)c(O)c1	G9a inh inconclusive
COc1ccccc1CN(C)C(=O)COC(=O)c1cc(C)oc1C	G9a inh 45µM
COc1ccccc1OCC(=O)NCCCn1ccnc1	BAZ2B inh 79µM
Cc1cc(-c2nc(C)c(C(=O)NNS(=O)(=O)c3ccccc3)s2)no1	none
CSc1nc(N(CCO)CCO)c2sc3nc(-c4ccco4)c4c(c3c2n1)CCC4	HP1b chromo inh 11.2µM, BAZ2B inh inconclusive, GLS inh 7.08µM, G9a inh 12.6µM
COc1cccc(CNCc2ccco2)c1O	HP1b chromo inh inconclusive, JMJD2A Tudor 18µM (no result: G9a inh)
COc1cccc(C(=O)OCCN2CCOCC2)c1	none
Clc1cccc(-c2ccc(C3Nc4cccc5cccc(c45)N3)o2)c1	HP1b chromo inh inconclusive, JMJD2A Tudor 40µM (no result: BAZ2B inh, G9a inh)
CC(/C=N/Nc1nc(C)cc(C)n1)=C\c1ccc(C(C)C)cc1	HP1b chromo inh inconclusive, G9a inh 40µM
CSc1ccc(CN2CCCCCC2)cc1	HP1b chromo inh inconclusive, G9a inh 11µM, JMJD2A Tudor 5µM
Cc1cc(Nc2ccc3ccccc3c2)n2ncnc2n1	G9a inh 16µM
COc1ccc(/C(C)=N/N=C2/NC(=O)CC(C(=O)O)S2)cc1 (stereo not given)	GLS inh inconclusive, JMJD2A Tudor 44.7µM
Cc1nn(S(=O)(=O)c2ccc(F)cc2)c(C)c1S(=O)(=O)N1CCCCC1	none
O=C(Nc1cccc(F)c1)/C(=C/c1ccco1)NC(=O)c1ccco1	G9a inh 28.2µM, JMJD2A Tudor inconclusive
Nn1c(SCc2ccc(F)cc2)nnc1-c1ccncc1	G9a inh inconclusive
CCOC(=O)c1c(C)[nH]c(C(=O)N2CCCC(C(=O)c3ccccc3OC)C2)c1C (stereo not given)	BAZ2B inh inconclusive
Cc1ccc(OCC(=O)NNC(=O)c2ccco2)c(C)c1	none
O=C(Nc1ccc(F)cc1F)c1ccc2c(c1)OCCO2	G9a inh inconclusive
CNc1nc(-c2ccc3c(c2)CCN3C(=O)c2ccccc2F)cs1	HP1b chromo inh inconclusive, BAZ2B inh 50µM, G9a inh 50µM, JMJD2A Tudor inconclusive
Cc1ncc([N+](=O)[O-])n1CC(C)O (stereo not given)	none
Cc1ccc(C2=NN(CC(=O)O)C(=O)CC2)cc1	G9a inh 45µM
COC(=O)CSc1nc2ncccc2[nH]1	G9a inh inconclusive
O=C(c1ccccc1-c1ncc[nH]1)N1CCc2c([nH]c3ccccc23)C1c1ccccn1 (stereo not given)	BAZ2B inh 28µM, JMJD2A Tudor inconclusive (no result: G9a inh)
O=C(CCNS(=O)(=O)c1ccc2c(c1)CCC(=O)N2)NCc1cccnc1	none
c1cnc2ccc(-c3ccc4ncccc4c3)cc2c1	none
CC(C)(C)OC(=O)N1CCC(CNC(=O)c2ccc(F)cc2)CC1	none
O=C(CN1C(=O)NC2(CCCc3ccccc32)C1=O)N1CCCCC1 (stereo not given)	G9a inh 50µM
CCn1c(CC(=O)Nc2ccccc2C)nnc1SCC(=O)Nc1nncs1	none
O=C1c2sc3nc4ccccc4n3c2C(=O)N1c1ccccc1Cl	HP1b chromo inh inconclusive, BAZ2B inh inconclusive, G9a inh 1.4µM
COc1ccc(-c2nc3ccc([N+](=O)[O-])cc3o2)cc1	G9a inh inconclusive
COc1ccc(CCNC(=O)c2cc(S(=O)(=O)N3CCCCCC3)ccc2OC)cc1OC	none
Fc1ccc(COc2ccc(Br)cc2CNCC2CCCO2)cc1 (stereo not given)	G9a inh 50.1µM
O=C(OCC(=O)N1CCCC1=O)c1nc(Cl)c(Cl)c(Cl)c1Cl	BAZ2B inh 70.8µM, GLS inh inconclusive, JMJD2A Tudor inconclusive (no result: G9a inh)
CCN(CC)S(=O)(=O)c1cccc(NC(=O)C2SC(=Nc3ccc(C)cc3C)C(C(=O)NCC3CCCO3)=C2N)c1 (stereo not given)	none
O=C(OCCN1CCCCC1)c1ccc(Cl)cc1	none
O=C(Cn1c(-c2cccs2)cc2cc(F)ccc21)N1CCN(c2cccc(Cl)c2)CC1	none
COc1ccccc1CNC(=O)Cn1cccc1	none
Cc1ccc(Nc2c(-c3c[nH]c4ccccc34)nc3ccccn23)cc1	HP1b chromo inh inconclusive, BAZ2B inh 17.8µM, G9a inh 28.2µM, JMJD2A Tudor 22.4µM
CC(=O)c1cc(C(=O)Nc2ccccc2C(=O)O)oc1C	G9a inh 50µM, JMJD2A Tudor 56µM
COCCCNC(=O)c1ccc(N2CCCC2)c(NS(=O)(=O)c2ccc(C)cc2)c1	BAZ2B inh inconclusive, G9a inh 7.9µM
CCCc1cc(C(=O)N/N=C/c2cccn2C)cs1	HP1b chromo inh inconclusive, BAZ2B inh 45µM, G9a inh inconclusive, JMJD2A Tudor inconclusive
COc1ccc(-c2ncccc2OC(=O)C23CC4CC(CC(C4)C2)C3)cc1OC	G9a inh 45µM
NC1CCN(c2nc3c(cc2F)c(=O)c(C(=O)O)cn3-c2ccc(F)cc2F)C1 (stereo not given)	JMJD2A Tudor 50µM (no result: BAZ2B inh)

Screens as filed in PubChem BioAssay.
